# Test results as given in publication PMC5700166.
# Positions count from the first letter of the chain named.
# How the values were obtained:
# Test in all cases: protein-binding microarray (PBM); PBM: ~300 nM protein, 6 mM HEPES pH 7.8, 80 mM KCl, 0.5 mM EDTA, 0.5 mM EGTA, 6% glycerol, 35 ng/ul poly-dIdC, 1% milk, 1 h, room temperature; Ap Aiptasia and Nv Nematostella (sea anemones) / Co Capsaspora / Aq Amphimedon (sponge) / Dm Drosophila / Hu human; RHD is the Rel homology domain; high values mean tight binding
# Conditions in all cases: dsDNA, one strand shown
# [1] = molecular target: T1, GST-Nv-NF-kB (Cys allele) (Nematostella vectensis, UniProt E5G601 2-411)
# T1 sequence: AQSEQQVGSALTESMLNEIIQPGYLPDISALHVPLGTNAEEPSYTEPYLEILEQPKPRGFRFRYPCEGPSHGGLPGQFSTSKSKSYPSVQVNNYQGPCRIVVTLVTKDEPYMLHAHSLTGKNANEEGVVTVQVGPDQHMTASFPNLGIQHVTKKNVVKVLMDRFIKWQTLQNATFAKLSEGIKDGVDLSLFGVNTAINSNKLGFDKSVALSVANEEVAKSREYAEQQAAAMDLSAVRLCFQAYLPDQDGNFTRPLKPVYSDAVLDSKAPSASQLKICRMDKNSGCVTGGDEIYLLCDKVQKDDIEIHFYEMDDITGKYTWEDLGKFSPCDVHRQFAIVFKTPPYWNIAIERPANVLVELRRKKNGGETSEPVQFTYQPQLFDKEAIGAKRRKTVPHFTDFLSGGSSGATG
# [2] = molecular target: T2, GST-Nv-NF-kB (Ser allele) (Nematostella vectensis, UniProt A7UNT2 2-411)
# T2 sequence: T1 sequence with Q21R, C66S, S207N, E215Q, V217A, E225K, A268E, D399E
# [3] = molecular target: T3, GST-Co-NF-kB (Capsaspora owczarzaki, UniProt F1ARL5 200-546)
# T3 sequence: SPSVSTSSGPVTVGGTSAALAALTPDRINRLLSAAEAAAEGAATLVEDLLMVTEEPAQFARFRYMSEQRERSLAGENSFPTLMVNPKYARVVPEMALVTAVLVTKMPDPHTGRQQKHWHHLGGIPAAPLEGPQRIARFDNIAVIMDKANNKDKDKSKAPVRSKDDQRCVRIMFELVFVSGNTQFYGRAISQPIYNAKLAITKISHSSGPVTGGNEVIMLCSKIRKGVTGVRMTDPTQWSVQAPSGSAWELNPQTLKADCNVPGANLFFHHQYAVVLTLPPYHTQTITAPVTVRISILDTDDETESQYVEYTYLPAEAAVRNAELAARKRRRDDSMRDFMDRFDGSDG
# [4] = molecular target: T4, GST-Dm-Relish (Drosophila melanogaster, UniProt Q94527 99-473)
# T4 sequence: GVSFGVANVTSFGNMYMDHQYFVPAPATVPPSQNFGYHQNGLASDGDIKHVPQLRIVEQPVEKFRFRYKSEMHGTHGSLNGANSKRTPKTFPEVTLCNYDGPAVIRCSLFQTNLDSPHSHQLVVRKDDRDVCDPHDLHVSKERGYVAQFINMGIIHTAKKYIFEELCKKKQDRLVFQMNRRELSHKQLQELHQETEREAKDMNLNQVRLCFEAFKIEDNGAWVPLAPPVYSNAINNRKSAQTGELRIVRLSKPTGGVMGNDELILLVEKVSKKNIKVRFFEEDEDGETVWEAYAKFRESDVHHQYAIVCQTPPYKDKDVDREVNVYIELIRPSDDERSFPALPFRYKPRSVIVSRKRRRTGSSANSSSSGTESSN
# [5] = molecular target: GST-Hu-p50 (Homo sapiens, UniProt P19838 7-356)
# [6] = molecular target: T5, GST-Aq-NF-kB (Amphimedon queenslandica, UniProt A9Y5G7 2-389)
# T5 sequence: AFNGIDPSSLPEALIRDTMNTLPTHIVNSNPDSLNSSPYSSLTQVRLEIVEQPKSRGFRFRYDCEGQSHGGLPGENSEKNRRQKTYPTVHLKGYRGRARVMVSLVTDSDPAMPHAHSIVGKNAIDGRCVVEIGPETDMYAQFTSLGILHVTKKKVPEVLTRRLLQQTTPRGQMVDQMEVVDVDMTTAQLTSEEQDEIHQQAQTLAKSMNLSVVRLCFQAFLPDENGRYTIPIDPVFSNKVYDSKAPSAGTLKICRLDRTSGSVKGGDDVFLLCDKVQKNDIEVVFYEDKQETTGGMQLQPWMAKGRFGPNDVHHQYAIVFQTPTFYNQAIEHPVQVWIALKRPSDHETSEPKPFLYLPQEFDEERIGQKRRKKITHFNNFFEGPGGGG
# [7] = molecular target: T6, GST-Ap-NF-kB RHD (Exaiptasia pallida (Aiptasia), UniProt A0A913YAJ5 2-422)
# T6 sequence: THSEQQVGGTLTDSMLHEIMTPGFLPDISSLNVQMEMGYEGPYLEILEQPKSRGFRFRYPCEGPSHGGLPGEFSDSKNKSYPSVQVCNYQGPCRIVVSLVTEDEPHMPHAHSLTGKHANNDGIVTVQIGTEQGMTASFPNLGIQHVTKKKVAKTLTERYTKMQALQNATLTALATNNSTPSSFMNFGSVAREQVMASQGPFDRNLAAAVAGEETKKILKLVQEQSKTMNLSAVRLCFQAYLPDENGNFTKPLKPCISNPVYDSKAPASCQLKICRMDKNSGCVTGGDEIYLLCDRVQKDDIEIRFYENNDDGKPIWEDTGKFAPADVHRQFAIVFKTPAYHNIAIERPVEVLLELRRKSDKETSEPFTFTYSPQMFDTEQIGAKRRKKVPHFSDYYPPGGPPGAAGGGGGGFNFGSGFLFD
# GST-Hu-p50, sequence (P19838 7-356): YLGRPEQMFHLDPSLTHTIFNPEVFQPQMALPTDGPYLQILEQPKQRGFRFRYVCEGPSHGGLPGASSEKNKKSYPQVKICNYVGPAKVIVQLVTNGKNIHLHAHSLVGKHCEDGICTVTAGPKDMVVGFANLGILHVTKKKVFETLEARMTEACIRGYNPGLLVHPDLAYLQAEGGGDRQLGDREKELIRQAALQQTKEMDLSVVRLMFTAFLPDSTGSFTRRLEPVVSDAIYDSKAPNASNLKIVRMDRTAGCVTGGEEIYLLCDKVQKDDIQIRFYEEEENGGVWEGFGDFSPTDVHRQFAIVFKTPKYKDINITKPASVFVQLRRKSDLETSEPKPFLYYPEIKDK
sequence,measurement,setting,value
CCGATTAACATCACGGAAAAAACTGATGTTAATCGGGTCTTGATTCGCTTGACGCTGCTG,binding signal,[1],1.12 z-score
same,binding signal,[2],1.13 z-score
same,binding signal,[3],1.37 z-score
same,binding signal,[4],1.6 z-score
same,binding signal,[5],1.36 z-score
CCGATTAACATCACAGCGTGAGGTGATGTTAATCGGGTCTTGATTCGCTTGACGCTGCTG,binding signal,[4],1.34 z-score
same,binding signal,[5],1.16 z-score
CCGATTAACATCAAAATTTTCCTTGATGTTAATCGGGTCTTGATTCGCTTGACGCTGCTG,binding signal,[4],2.92 z-score
same,binding signal,[6],1.12 z-score
CCGATTAACATCAGCAATGTAGGTGATGTTAATCGGGTCTTGATTCGCTTGACGCTGCTG,binding signal,[5],1.13 z-score
CCGATTAACATCACCTGGTCGGGTGATGTTAATCGGGTCTTGATTCGCTTGACGCTGCTG,binding signal,[2],1.03 z-score
same,binding signal,[3],1.5 z-score
same,binding signal,[4],1.13 z-score
same,binding signal,[5],2.04 z-score
CCGATTAACATCACGGGCAGTGGTGATGTTAATCGGGTCTTGATTCGCTTGACGCTGCTG,binding signal,[3],1.25 z-score
same,binding signal,[4],1.02 z-score
same,binding signal,[5],1.37 z-score
CCGATTAACATCACCTTTTACATTGATGTTAATCGGGTCTTGATTCGCTTGACGCTGCTG,binding signal,[5],1.53 z-score
CCGATTAACATCAGGAAGGGCGGTGATGTTAATCGGGTCTTGATTCGCTTGACGCTGCTG,binding signal,[7],1.05 z-score
same,binding signal,[3],1.08 z-score
same,binding signal,[5],1.07 z-score
CCGATTAACATCACCCTCCAATTTGATGTTAATCGGGTCTTGATTCGCTTGACGCTGCTG,binding signal,[5],1.13 z-score
CCGATTAACATCAATTCCCAACCTGATGTTAATCGGGTCTTGATTCGCTTGACGCTGCTG,binding signal,[1],2.15 z-score
same,binding signal,[2],1.9 z-score
same,binding signal,[3],2.06 z-score
same,binding signal,[5],1.06 z-score
CCGATTAACATCATATTGGGAAATGATGTTAATCGGGTCTTGATTCGCTTGACGCTGCTG,binding signal,[1],2.26 z-score
same,binding signal,[2],1.92 z-score
same,binding signal,[3],2.03 z-score
same,binding signal,[5],1.12 z-score
CCGATTAACATCACCTTGTGATCTGATGTTAATCGGGTCTTGATTCGCTTGACGCTGCTG,binding signal,[5],1.21 z-score
CCGATTAACATCAGGGCTTTCCATGATGTTAATCGGGTCTTGATTCGCTTGACGCTGCTG,binding signal,[4],3.94 z-score
same,binding signal,[6],3.39 z-score
CCGATTAACATCACCCACCGATTTGATGTTAATCGGGTCTTGATTCGCTTGACGCTGCTG,binding signal,[7],1.07 z-score
CCGATTAACATCACCTTAGGTTTTGATGTTAATCGGGTCTTGATTCGCTTGACGCTGCTG,binding signal,[5],1.04 z-score
CCGATTAACATCAATGGGTTTCCTGATGTTAATCGGGTCTTGATTCGCTTGACGCTGCTG,binding signal,[4],2.98 z-score
same,binding signal,[6],1.07 z-score
CCGATTAACATCACCGAAATTCCTGATGTTAATCGGGTCTTGATTCGCTTGACGCTGCTG,binding signal,[2],1.53 z-score
same,binding signal,[4],1.25 z-score
same,binding signal,[5],2.52 z-score
CCGATTAACATCATGATATCCGGTGATGTTAATCGGGTCTTGATTCGCTTGACGCTGCTG,binding signal,[4],1.07 z-score
same,binding signal,[5],1.11 z-score
CCGATTAACATCATGGTGCTTAATGATGTTAATCGGGTCTTGATTCGCTTGACGCTGCTG,binding signal,[5],1.41 z-score
CCGATTAACATCAGAATTTTTCCTGATGTTAATCGGGTCTTGATTCGCTTGACGCTGCTG,binding signal,[5],1.1 z-score
CCGATTAACATCACGTGTGTAGGTGATGTTAATCGGGTCTTGATTCGCTTGACGCTGCTG,binding signal,[2],1.58 z-score
same,binding signal,[5],1.87 z-score
